Compound activity: PubChem, several laboratories
SENP7 block – SENP7 protease inhibition; 330,000 compounds, 1.5% hits; inhibition, % at 5 µM; Q9BQF6; recombinant SENP7, Z-RLRGG-aminoluciferin luminescence, 40 min; AID 434973;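 active = inhibition above about 50% at the single test dose, limit read from the data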;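 note: plate controls were DMSO with enzyme for no effect and no enzyme buffer wells for full effect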
Target sequence (Q9BQF6 706-1050 limits assumed): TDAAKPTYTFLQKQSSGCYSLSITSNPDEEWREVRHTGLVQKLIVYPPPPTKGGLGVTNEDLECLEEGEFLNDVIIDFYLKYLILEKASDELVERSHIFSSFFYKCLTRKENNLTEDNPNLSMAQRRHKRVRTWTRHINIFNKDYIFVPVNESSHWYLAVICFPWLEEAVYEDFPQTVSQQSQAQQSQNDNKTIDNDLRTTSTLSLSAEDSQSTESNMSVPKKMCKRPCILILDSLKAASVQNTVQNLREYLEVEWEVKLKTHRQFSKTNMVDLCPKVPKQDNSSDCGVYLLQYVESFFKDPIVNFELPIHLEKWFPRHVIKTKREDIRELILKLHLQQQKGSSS
SENP8 block-1 – blocks human SENP8 cleavage of Nedd8 substrate | Q96LD8 | recombinant SENP8, Nedd8 substrate fluorescence | inhibition, % at 20 µM | 360,000 compounds, 0.64% hits; in the data active = inhibition mostly above about 40%, no sharp cut-off; inactive = mostly below about 27%
Target sequence (Q96LD8 whole entry, looked up): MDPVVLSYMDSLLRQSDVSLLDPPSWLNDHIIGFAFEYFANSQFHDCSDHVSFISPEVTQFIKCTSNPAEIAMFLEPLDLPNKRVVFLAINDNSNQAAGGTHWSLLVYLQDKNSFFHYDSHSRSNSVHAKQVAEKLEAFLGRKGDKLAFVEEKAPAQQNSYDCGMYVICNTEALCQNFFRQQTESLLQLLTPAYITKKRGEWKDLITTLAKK
SENP8 block-2 – blocks the human protease SENP8 | Q96LD8 | purified SENP8, Z-RLRGG-aminoluciferin cleavage, luminescence | inhibition, % at 10 µM | 330,000 compounds, 1.2% hits; in the data active = inhibition above about 50%
Platelet DG rel – platelet dense granule release activity; 300,000 compounds, 0.22% hits; inhibition, %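 (compounds screened at 7.5 µM in platelet-rich plasma)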; human platelet-rich plasma, SFLLRN dense granule ATP release, luminescence;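 active = mean replicate score, as percent of positive control, at or above 50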
SENP6 inh – SENP6 protease inhibition. Q9GZR1. Recombinant SENP6 catalytic domain, aminoluciferin luminescence. inhibition, % at 10 µM. 330,000 compounds, 1.8% hits. AID 2599;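 active = inhibition above about 50% at the single tested dose, limit read from the data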;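 note: plate controls were DMSO wells with enzyme for no effect and DMSO wells lacking enzyme for full effect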
HSP90 refold inh – inhibitors of HSP90 luciferase refolding in rabbit reticulocyte lysate; inhibition, % at 5.6 µM; 290,000 compounds, 0.91% hits; luciferase refolding luminescence, 3 h;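 active = inhibition above the screen-wide mean plus 3 SD, computed separately per campaign, cut at about 16% in these data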;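 note: 0% = DMSO wells and 100% = 60 µM geldanamycin wells; inhibitors lower the luminescence because luciferase stays unfolded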
Active calls of the source: *; / = no result shown. Hits are enriched below; roughly 2.8% of the tested compounds scored in any of these assays.

SMILES	SENP7 block	SENP8 block-1	SENP8 block-2	Platelet DG rel	SENP6 inh	HSP90 refold inh
O=C1C(=O)c2c(ccc3ccccc23)-c2ccccc21	/	99*	/	/	/	/
CC1(c2nnnn2-c2ccc3c(c2)OCCO3)CCC(=O)N1CCOc1ccccc1 (stereo unspecified)	/	18	/	/	/	/
CC1(C)CC(N=C2C([N+](=O)[O-])=CC=C3C2=NC2(CCCCC2)N3O)CC(C)(C)N1	7	50*	9	5	24	0
CC(=O)Nc1ccc(-c2nnn(CC(=O)c3ccccc3)n2)cc1Cl	-1	18	1	/	-12	2
CCOC(=O)c1c2c(n(-c3ccc(OC)cc3)c1C)C(=O)C(=O)c1ccccc1-2	/	110*	/	/	/	/
O=C(Nc1nc2c(s1)CCCC2)c1cccs1	96*	-37	92*	/	95*	13
CC(=O)c1ccc(NC(=O)c2noc3c2CCC3)cc1	18	7	8	11	31	21*
O=C1c2ccccc2C(=O)c2c1oc(C(F)(F)F)c2C(=O)c1ccccc1	50	73*	59*	0	77*	-1
Cc1nn(-c2ccccc2)c(Cl)c1/C=N/Nc1nc2ccccc2[nH]1	85*	9	16	10	52*	-3
COC(=O)C1CCN(S(=O)(=O)c2c[nH]c(=O)[nH]c2=O)CC1	/	13	/	/	/	/
O=C(CSc1n[nH]c(=O)n1Cc1ccccc1)Nc1ccc(N2CCOCC2)cc1	-1	11	-7	/	-8	/
O=C(CSc1nccc(=O)[nH]1)Nc1cccc2ccccc12	4	0	6	-12	-12	0
[O-]/C(=C(\C(=S)Nc1cccc2ccccc12)[n+]1ccccc1)c1ccc(OC(F)F)cc1	/	-202	/	/	/	4
CCc1ccc([C@@H]2CC=C(C(=O)O)[C@H](c3ccc(F)cc3)N2S(=O)(=O)c2ccc(C)cc2)cc1	14	9	-5	/	-15	/
O=C(NCc1ccc2c(c1)OCO2)C(=O)NCC1OCCN1S(=O)(=O)c1ccccc1 (stereo unspecified)	1	-2	4	-10	3	-4
CN1C(=O)/C(=C/c2cccc([N+](=O)[O-])c2)C(=O)N1c1ccccc1	7	45*	-1	1	-6	2
CCOC(=O)c1sc(=NC(=O)c2ccccc2Br)n(C)c1C	8	-69	-11	7	-16	0
C=CCN1C(=O)/C(=C2\SC(N3CCOCC3)=NC2=O)c2cc(Br)ccc21	-9	41*	-13	0	-8	-1
O=C1C(Cl)=C(NCCCN2CCOCC2)C(=O)c2ccccc21	/	64*	/	/	/	/
O=C(Nc1cccc(F)c1)Nc1cnccn1	3	2	-12	2	-3	2
Cc1ccc(C(=O)Nc2nccc(-c3cccs3)n2)cc1	-10	-7	-10	2	-14	-1
CCC(=O)NC(c1cccs1)c1cc([N+](=O)[O-])c2cccnc2c1O (stereo unspecified)	10	66*	7	6	3	4
COc1ccc(Cc2c(O)nc(SCC(=O)c3ccc(OC)cc3)[nH]c2=O)cc1	1	4	-4	-2	6	-3
Cc1ccc2c(c1)-c1c(ssc1=S)C(C)(C)N2C(=O)CSc1nncn1C	-2	43*	5	-3	15	2
O=C(Nc1ccccc1)c1ccccc1CCc1ccccc1	-8	10	6	0	6	-1
SMILES	SENP7 block	SENP8 block-1	SENP8 block-2	Platelet DG rel	SENP6 inh	HSP90 refold inh
COC/C=C/C1=CC2=CC(=O)C(C)(OC(=O)c3cnc4ccccc4n3)C(=O)C2=CN1CCc1ccccn1 (stereo unspecified)	-1	/	-3	7	12	/
CCN(CC)c1nc(N)c(C#N)c(CC#N)c1C#N	-13	-114	-4	1	-8	/
CN(C)/C=C1\Oc2ccc3ccccc3c2C1=O	-1	-366	1	4	13	2
CCn1c(=O)c2c(nc(SCC(=O)N3CCC(C)CC3)n2C)n(C)c1=O	0	8	1	-3	15	-5
O=c1c(O)c(-c2ccc(O)c(O)c2)oc2cc(O)cc(O)c12	3	33*	28	0	53*	-4
O=C(/C=C/Nc1ccc(F)c(F)c1)c1ccc(Br)cc1	67*	-157	37	-5	48	5
C(=N\Nc1nncc2ccccc12)/c1ccccc1	30	-28	24	9	33	2
CCCc1cc(-c2nc(N)ncc2-c2ccc3c(c2)OCCCO3)c(O)cc1OC	3	9	3	70*	-14	5
O=C(O)CC1Cc2ccccc2C1C(=O)O (stereo unspecified)	/	8	/	/	/	/
N#Cc1cc2c(nc1SCC(=O)Nc1nccs1)CCCCC2	3	-138	2	9	0	20*
O=C1C2C3C=CC(C3)C2C(=O)N1CNc1ccc(O)cc1 (stereo unspecified)	18	/	13	18	72*	/
O=C(C1=C[C@@H](c2coc3ccccc3c2=O)C[C@@H](OCCCCO)O1)N1CCN(Cc2ccc3c(c2)OCO3)CC1	-8	10	-1	3	0	17*
CN(C)c1ccc(NC2=C(Cl)C(=O)c3ccccc3C2=O)cc1	3	43*	9	6	38	1
OC[C@@H]1CN(C2CCCC2)C[C@H](n2cnc3c(NC4CC4)ncnc32)O1	/	11	/	/	/	/
Cn1cc(S(=O)(=O)N2CCc3ccccc32)cc1C(=O)Nc1ccc(Cl)cc1	-7	5	-7	62*	-31	0
CCC(C)NC(=O)CCn1c(=O)c2cccn2c2ccc(F)cc21 (stereo unspecified)	-3	-10	-4	-1	-10	3
Clc1ccc(-c2cnc3ccccc3n2)cc1	92*	-4	85*	-7	90*	-8
O=[N+]([O-])c1ccc2nc(-c3ccc(OC(F)F)cc3)cn2c1	33	-8	2	3	3	17*
Cc1ccc(NC(=O)Nc2ccccc2C(N)=O)cc1	96*	-41	89*	22	95*	5
Cc1cccc(NC(=S)NNC(=O)c2ccccc2Br)c1	16	7	11	-12	68*	3
Cc1noc(C)c1C(=O)Nc1nc2ccccc2s1	98*	-45	94*	/	97*	/
Cc1ccsc1/C=C1/C(=O)NN(c2ccccc2)C1=O	27	28	11	12	-2	-2
COc1ccc(S(=O)(=O)N2CCOC23CCN(S(=O)(=O)c2c(C)cc(C)cc2C)CC3)cc1	1	6	7	/	-4	/
Cc1nn(-c2ccccc2)c(Cl)c1/C=C/C(=O)c1ccccc1	4	42*	-14	-4	-3	4
